Consider 40 compounds from PubChem BioAssay (NCATS).

Inconclusive results are not listed. A call without a number means that no potency is given here. Activity calls are given as the source filed them. The call rests on the fitted dose curve.
Potency means the concentration at half of the fitted maximal effect.

Sequence of Cytochrome P450 1A2 (Homo sapiens) (P05177 whole entry, looked up): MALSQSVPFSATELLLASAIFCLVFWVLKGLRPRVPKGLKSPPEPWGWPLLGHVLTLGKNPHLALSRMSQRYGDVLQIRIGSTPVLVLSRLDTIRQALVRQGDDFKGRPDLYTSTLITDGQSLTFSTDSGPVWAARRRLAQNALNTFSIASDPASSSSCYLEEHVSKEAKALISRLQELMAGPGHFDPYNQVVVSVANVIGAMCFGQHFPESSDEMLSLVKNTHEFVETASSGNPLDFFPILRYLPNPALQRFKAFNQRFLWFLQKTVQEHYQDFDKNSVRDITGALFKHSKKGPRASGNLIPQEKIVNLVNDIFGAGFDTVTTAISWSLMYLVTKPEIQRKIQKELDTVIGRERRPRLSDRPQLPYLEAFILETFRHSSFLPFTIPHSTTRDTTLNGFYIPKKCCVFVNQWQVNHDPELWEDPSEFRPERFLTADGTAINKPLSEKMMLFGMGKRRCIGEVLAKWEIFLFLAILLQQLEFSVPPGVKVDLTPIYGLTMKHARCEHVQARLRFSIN

This experiment concerns the target Cytochrome P450 1A2 (Homo sapiens) (UniProt P05177). As to the kind of experiment: p450-cyp1a2 (AID 410). As to conditions: recombinant CYP1A2, luciferin-ME demethylation, luminescence; series mostly up to 11.4 µM. The procedure: The P450 gene superfamily is involved in metabolism and the clearance of xenobiotics. This assay used human CYP1A2 to measure the demethylation of luciferin 6' methyl ether (Luciferin-ME; Promega-Glo) to luciferin. The luciferin is then measured by luminescence after the addition of a luciferase detection regeant. Luciferin-ME concentration in the assay was equal to its Km for CYP1A2.
NCGC Assay Protocol Summary:
Two uL of enzyme and substrate mix (final concentrations: 20nM CYP1A2, 100uM Luciferin-ME, 100mM KPO4) were dispensed into a white, solid bottom 1536-well microtiter plate. 23nL of compound was transferred by a pin tool. The plate was incubated at room temperature for 10 min. Two uL of an NADPH regeneration solution (Promega supplied reagent) was dispensed and the reaction was allowed to continue for 60 min at room temperature. Then the reaction was stopped by reconstituted detection reagent. After another 20 min of incubation the plate was read on the ViewLux (Perkin Elmer) at 60 sec exposure and 2x2 binning. This protocol was carried out with Promega-Glo reagents and further information can be found at http://www.promega.com/tbs/tb325/tb325.pdf. Data were normalized to the to AC100 inhibition (57 uM furafylline).
For `O=C(O)C[O][Sb][O]CC(=O)O`, the activity change, negative = inhibition was -7.8% [at 2.29 µM] (inactive).
As to `CN[C@H](Cc1ccccc1)c1cccc(OC)c1O`, the Potency result was “inactive”.
With `Nc1nc(N)c(N=Nc2ccc([As](=O)(O)O)cc2)c(=O)[nH]1`, the activity change, negative = inhibition is -14.9% [at 2.29 µM] (inactive).
Same read-out and setting: the value for `COc1cc2c(cc1OC)[C@]13CC[N@+]4(C)CC5=CCO[C@H]6CC(=O)N2[C@@H]1[C@@H]6[C@@H]5C[C@]34O` was -11.4% [at 2.29 µM] (inactive).
On the same count and under the same terms, in the case of `NNc1c(C(N)=O)c2c(N)ncnc2n1[C@@H]1O[C@H](CO)[C@@H](O)[C@@H]1O` it was -11.2% [at 2.29 µM] (inactive).
On to `CC1(C)CCC(C)(C)c2c1ccc(O)c2Cc1c(O)ccc2c1C(C)(C)CCC2(C)C`, for which the Potency is 5.01 µM (active).
Same read-out and setting: in the case of `CN1CCN(c2ccc([N+](=O)[O-])c3[nH]o[n+](=O)c23)CC1` it was 0.398 µM (active).
For the compound `CC[C@H]1CN2CCc3cc(OC)c(OC)cc3[C@H]2C[C@@H]1C[C@H]1NCCc2c1[nH]c1ccc(O)cc21`, the Potency entry is “inactive”.
Consider `C[C@@H](Cc1ccc(O)cc1)NC[C@@H](O)c1cc(O)cc(O)c1`, for which the Potency entry was “inactive”.
Consider `CC(C)N[C@@H](C)Cc1ccc(I)cc1`, for which the Potency is 10 µM (active).
On to `CO[C@@H]1CC=C2CCN3CCC4=C(CC(=O)OC4)[C@]23C1`, for which the Potency result was “inactive”.
Consider `O=C(C[C@H](c1ccccc1)c1c(O)c2ccccc2oc1=O)c1ccccc1`, for which the activity change, negative = inhibition is -12.6% [at 2.29 µM] (inactive).
On to `O=C(O)[C@H]1[C@H](C(=O)O)[C@H]2CC[C@@H]1O2`, for which the Potency result is “inactive”.
`CN(C)CS/C(N)=N/[C@H](O)C(Cl)(Cl)Cl`: the activity change, negative = inhibition was 4.1% [at 2.29 µM] (inactive).
On to `NC(=O)CN1C[C@@H](O)CC1=O`, for which the Potency result was “inactive”.
For the compound `O=[N+]([O-])c1cc(-c2ccc([As](=O)(O)O)cc2)ccc1[As](=O)(O)O`, the activity change, negative = inhibition is -10.9% [at 2.29 µM] (inactive).
Turning to `COc1ccc(C(=O)O[C@H]2CC[C@@]3(C)[C@H]4CC[C@H]5[C@]3(C[C@]3(O)[C@H]6CN7C[C@H](C)CC[C@H]7[C@](C)(O)[C@]6(O)[C@H](O)C[C@]53O)O[C@]24O)cc1OC`, the activity change, negative = inhibition was -20.9% [at 2.29 µM] (inactive).
With `O=[As](O)(O)c1ccc(N=Nc2ccc(O)cc2)cc1`, the Potency result is “inactive”.
As for `Cc1c([C@@H](C)[C@H]2NC[C@H](C)C[C@@H]2O)ccc2c1C[C@@H]1[C@H]2CC=C2C[C@@H](O)CC[C@@]21C`, the activity change, negative = inhibition was 1.3% [at 2.29 µM] (inactive).
As to `COc1ccc2c(c1O)-c1cccc3c1[C@H](C2)N(C)CC3`, the Potency was 3.98 µM (active).
`O=C(O)C(C(=O)O)P(=S)(S)c1ccccc1` (stereo not given): the Potency result was “inactive”.
For `CCNC(=O)[C@@H]1O[C@@H](n2cnc3c(N)ncnc32)[C@@H](O)[C@H]1O`, the Potency result is “inactive”.
On the same count and under the same terms, the value for `COc1ccc(C[C@@H]2NC[C@H](O)[C@@H]2OC(C)=O)cc1` was “inactive”; that for `N[C@@H](Cc1ccccc1)P(=O)(O)O` was “inactive”.
On to `C[C@@]12CC[C@H]3[C@@H](CC=C4C[C@H](OS(=O)(=O)O)CC[C@]43C)[C@H]1CCC2=O`, for which the Potency entry was “inactive”.
On the same count and under the same terms, the value for `Cc1nc2ccccc2cc1C[N+]12CN3CN(CN(C3)C1)C2` was 0.631 µM (active).
As for `CC(C)[C@]1(O)[C@@H](OC(=O)c2ccc[nH]2)[C@]2(O)[C@@]3(C)C[C@@]4(O)O[C@@]5([C@H](O)[C@@H](C)CC[C@]35O)[C@]2(O)[C@]41C`, the activity change, negative = inhibition was -17.2% [at 2.29 µM] (inactive).
Consider `COc1cc2ccccc2c2cc([N+](=O)[O-])oc12`, for which the Potency was 0.126 µM (active).
Same read-out and setting: in the case of `C[Se]C[C@@H](N)C(=O)O` it was “inactive”.
Same read-out and setting: the value for `C[As+](C)(c1ccc(Br)c([N+](=O)[O-])c1)c1ccc(Br)c([N+](=O)[O-])c1.O=[N+]([O-])O` was “inactive”; that for `NS(=O)(=O)C[C-]1C=C[CH]([Sb-]([Cl])([Cl])([Cl])([Cl])[Cl])C=C1.c1ccncc1` (stereo not given) was “inactive”.
On to `C[C@]12CC[C@@H]3[C@H](CCC4=CC(=O)CC[C@]43C)[C@]1(O)CC[C@@]2(O)C(=O)CO`, for which the activity change, negative = inhibition is 4.8% [at 2.29 µM] (inactive).
As for `COc1ccc2c(c1)[C@]13CCCC[C@@H]1[C@H](C2)NCC3`, the Potency entry was “inactive”.
Same read-out and setting: in the case of `O=P(O)(O)CCP(=O)(O)O` it was “inactive”.
Consider `CC[C@]1(OC(=O)CN)C(=O)OCc2c1cc1n(c2=O)Cc2cc3ccccc3nc2-1`, for which the activity change, negative = inhibition is -17.6% [at 2.29 µM] (inactive).
As to `O=C(O)c1cc(N=Nc2ccc([As](=O)(O)O)cc2)ccc1O`, the Potency entry was “inactive”.
Take `[N-]=[N+]=NCC(=O)c1c[nH]c(=O)[nH]c1=O`: the activity change, negative = inhibition was 0.1% [at 2.29 µM] (inactive).
For the compound `COc1cc([C@@H](O)CN)ccc1O`, the Potency entry is “inactive”.
As to `C=C[C@@H]1CN2CC[C@H]1C[C@H]2[C@H](O)c1ccnc2ccccc12`, the Potency result is “inactive”.
Same read-out and setting: in the case of `COc1cc2c3cc1Oc1c(O)c(OC)cc4c1[C@@H](Cc1ccc(cc1)Oc1cc(ccc1O)C[C@H]3N(C)CC2)N(C)CC4` it was “inactive”.
